High-throughput results: PubChem BioAssay, National Center for Advancing Translational Sciences (NCATS)
Compounds with a hit are over-represented: about 5.2% of the library has one in this group of screens.
Tau fluor counter: counter-screen for tau fibril formation inhibitors; tau K18 P301L Alexa594 fluorescence, heparin fibrillization; actives 0.93% (n = 280,000); AID 1463; Potency, µM (doses to about 57.7 µM), inactives show top-dose activity change, negative = decrease; further: potency means the concentration at half of the fitted maximal effect; nearly all actives have a fitted effect of over 55% in size
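Human tau K18 P301L (15 uM unlabeled, 0.24 uM Alexa 594-labeled) in 100 mM sodium acetate pH 7 with 20 uM heparin, 6 hr at 37 C. ThT 30 uM added, 1 hr ambient; Alexa 594 FP and total fluorescence read at 555/632 nm.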
Tau ThT inhib: blocks human tau fibril formation measured by thioflavin T. AID 1460. P10636. recombinant tau K18 P301L (four-repeat tau fragment), heparin-induced fibrillization, ThT fluorescence. Potency, µM (series often up to 57.4 µM), without a hit: at the highest dose activity, negative = inhibition, actives largely listed as inhibitors. actives 2.1% (n = 270,000); further: potency means the concentration at half of the fitted maximal effect; nearly all actives have a fitted effect of over 55% in size
Target sequence (P10636 561-689 P618L limits assumed): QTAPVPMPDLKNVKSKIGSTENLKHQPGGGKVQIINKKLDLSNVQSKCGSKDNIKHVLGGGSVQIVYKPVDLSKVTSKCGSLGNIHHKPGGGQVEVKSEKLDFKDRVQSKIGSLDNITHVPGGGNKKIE
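Tau K18 P301L fragment (15 uM unlabeled plus 0.24 uM Alexa 594-labeled) in 100 mM sodium acetate pH 7 with compound, fibrillization induced by 20 uM heparin for 6 hr at 37 C. Thioflavin T (30 uM) added, fluorescence read after 1 hr (ex 450, em 510 nm).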
Sfp PPTase inh: blocks B. subtilis Sfp PPTase activity | Q9F4F7 | Biochemical Sfp PPTase activity, qHTS | Potency, µM, without a hit: largest response in the series, negative = inhibition, usual class: inhibitors | actives 3.5% (n = 310,000) | AID 1490;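 further: the enzyme is Sfp with the accession as filed and its product quenches rhodamine fluorescence; potency means the concentration at half of the fitted maximal effect; 0% = enzyme reaction without inhibitor and -100% = no enzyme wells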
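Compounds were incubated with enzyme (final 15 nM) for 15 min at room temperature before substrate addition started the reaction. Fluorescence at 525 nm excitation, 598 nm emission was recorded immediately and after 30 minutes.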
Coupling enz: inhibits coupling enzyme system, counter-screen for aldolase hits; activity change, negative = inhibition, % at 58.2 µM, hits read low; actives 0.67% (n = 290,000); coupling enzyme system counterscreen, AmpLite Red fluorescence; AID 2472; in the data active means activity change below about -30%
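Compounds tested against the coupling enzymes alone at 57.5 uM final; readout was AmpLite Red fluorescence (525/598 nm) after 20 min at RT.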
Tau fibril FP: inhibitors of human tau fibril formation; P10636; K18 P301L tau heparin fibrillization, Alexa594 FP, 6 h; Potency, µM (titrated, usually from 57.7 µM), for the others: at the highest dose activity, negative = inhibition, actives largely listed as inhibitors; actives 0.39% (n = 280,000); further: potency means the concentration at half of the fitted maximal effect; nearly all actives have a fitted effect of over 55% in size
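Quantitative HTS format: compounds meet 15 uM recombinant K18 P301L tau and Alexa 594-tau tracer in 100 mM sodium acetate pH 7; 20 uM heparin triggers fibrillization at 37 C over 6 hr; FP gives the signal.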
Active calls of the source: *; ? = inconclusive; · = no result given; [ ] = dose if it differs, or a comment. Unless noted, the call rests on the fitted dose curve; in most records, active means well fitted curve in the direction sought with a large enough effect; inconclusive means small, poorly fitted or top-dose-only effect, or another doubt; inactive means no such curve, though single readings can be large; an effect the other way counts as inactive or inconclusive. Unless noted, on the % scale 0 is the no-effect control and ±100 the full control effect.

SMILES | Tau fluor counter | Tau ThT inhib | Sfp PPTase inh | Coupling enz | Tau fibril FP
COc1cc(/C=N/N2CCN(C3c4ccccc4-c4ccccc43)CC2)cc(OC)c1OC | -21% | -14% | ? | -1 | ?
Cc1ccc([C@@H]2[C@@H]3C(=O)N(C)C(=O)[C@@H]3[C@]3(C)C(=O)N(Cc4ccc(-c5ccccc5)cc4)CC(=O)N23)o1 | · | · | 50µM* | 5 | ·
CCOC(=O)c1cccc(NC(=O)c2cc3ccccn3n2)c1 | -25% | ? | · | · | 1%
CCN(CC)c1ccc(/C=C(\C#N)C(N)=O)cc1 | -12% | ? | 10% | 0 | 4%
Cc1cccc2sc(N(CCCN(C)C)C(=O)c3nc4ccccc4s3)nc12 | -6% | -4% | 79µM* | 0 | 0%
Cc1ccc(NS(=O)(=O)c2cccc3nsnc23)cc1 | -19% | ? | -7% | -38* | -1%
COC(=O)c1ccccc1NC(=O)c1nc(-c2ccc(Cl)cc2)n2c1CCCCC2 | -8% | 1% | · | · | -14%
CC(C)Cn1c(N)c(C(=O)NCC2CCCO2)c2nc3ccccc3nc21 (stereo not drawn) | ? | ? | -2% | -47* | -10%
CC(C)C(=O)NC(=O)C1CCCN1C(=O)/C=C/c1ccccc1 (stereo not drawn) | 2%[11.6 µM] | 1%[11.5 µM] | 30% | 0 | 2%[11.6 µM]
CC(C)c1ccc(CN2CCC(C(=O)NCc3cccnc3)CC2)cc1 | -7% | -15% | 79µM* | -8 | -2%
CCC(C)NC(=O)CSc1nc2ccc(N3CCOCC3)cc2c(=O)n1CCc1ccccc1 (stereo not drawn) | -23% | -12% | -15% | -22 | 7%
Cn1c(=O)n(Cc2ccccc2Cl)c(=O)c2c1[nH]c(=S)n2C | · | · | 50µM* | 1 | ·
CCOC(=O)Nc1sc2c(c1C(=O)OCC)CCC2 | -16% | ? | 40µM* | 1 | 1%
COc1ccc(-n2c(-c3ccc(F)cc3)cn3c4c(=O)n(C)c(=O)n(C)c4nc23)cc1 | 0% | 3% | · | · | 1%
O=c1c2ncn([C@@H]3O[C@@H]4COP(=O)(O)O[C@H]4[C@H]3O)c2nc2[nH]c(-c3ccccc3)cn12 | · | · | 22% | -1 | ·
CCN(Cc1ccccc1)c1ccc(/C=N/N=C(N)N)cc1 | ? | -21% | ? | -2 | ?
CCCn1c(-c2ccc(F)cc2)nc2c(N3CCCN(Cc4ccccc4)CC3)nc(C)nc21 | -21% | ? | 22µM* | -2 | -5%
COc1ccc2c(c1)Sc1ccccc1N2 | 10µM*[quencher] | 10µM* | -4% | -3 | -11%
CCOc1ccc(-c2csc(N)c2C(=O)OC)cc1 | ? | ? | 45µM* | -15 | 2%
COc1cc(/C=N/NC(=O)C2COc3ccccc3O2)ccc1O (stereo not drawn) | -19% | ? | 8% | -1 | -2%
COc1ccc(OCC(=O)Nc2ccc(N3CCCCC3)cc2)cc1 | -9% | ? | -22% | 0 | 6%
Cc1cc(Nc2ccccc2)nc(-c2ccccc2O)n1 | 11µM*[quencher] | ? | -6% | -2 | 28µM*
Clc1ccccc1CNc1nc2ccccc2c2nc(-c3cccnc3)nn12 | -11% | -5% | · | · | ?
Cc1cc(C)nc(SCC(=O)c2ccc(C)c(C)c2)n1 | · | · | -9% | -1 | ·
N#CC1=C(N)C(C#N)(C#N)C(c2cccnc2)C2CC(c3ccccc3)CC=C12 (stereo not drawn) | -29% | 25µM* | -14% | 3 | ?
SMILES | Tau fluor counter | Tau ThT inhib | Sfp PPTase inh | Coupling enz | Tau fibril FP
CC(=O)c1cn(CC(=O)Nc2cccc(C)c2C)c2ccccc12 | -10% | -12% | 45µM* | 1 | -1%
Cc1ccc2cc(/C=C(\C#N)C(N)=O)c(N3CCCCC3)nc2c1 | -11% | ? | -3% | 1 | 7%
COc1ccc(CCNc2ncnc3c2nnn3C)cc1OC | 7% | 1% | · | · | -1%
COc1ccc(N2C(=O)C(Cl)=C(Nc3ccccc3O)C2=O)cc1 | ? | 10µM* | 45µM* | -1 | ?
CC1Cc2ccccc2N1c1ncnc2c1nnn2Cc1ccccc1 (stereo not drawn) | -25% | -6% | 28µM* | 0 | -7%
COc1ccc(-c2nc3ccc(C(=O)NCCCN4CCOCC4)cc3nc2-c2ccc(OC)cc2)cc1 | · | · | 56µM* | -3 | ·
CCCC(=O)Nc1nc(C)c(-c2csc(Nc3cc(OC)ccc3OC)n2)s1 | 14µM*[quencher] | ? | -19% | -1 | ?
Cc1ccc(NC(=O)Nc2ccc3c(c2)N(C)C(=O)CS3)cc1C | 1% | 8% | -7% | 0 | 2%
CC1=NN(c2ccccc2)C(=O)C1N=Nc1cccc(O)c1 (stereo not drawn) | · | · | -14% | -4 | ·
C=CCc1cccc2cc(C(=O)Nc3ccc(F)cc3)c(=O)oc12 | -12% | -10% | 11% | -1 | -2%
O=C(O)COc1ccccc1/C=N/n1c(C2CCCCC2)n[nH]c1=S | · | · | 50µM* | -2 | ·
O=C(NC(=S)Nc1ccccc1Cl)c1csnn1 | -12% | 16µM* | 50µM* | -6 | ?
CCCCN(C)S(=O)(=O)c1cc(-c2cc(C)no2)ccc1C | -29% | ? | · | · | -10%
COc1cccc([C@@H]2Oc3ccc(Br)cc3C(=O)[C@H]2OC(=O)N[C@H]2CCCc3ccccc32)c1 | -6% | -6% | 7% | 0 | -1%
O=C1C(C=Nc2ccccc2)=C(O)c2ccccc21 | -14% | ? | 2% | 0 | 7%
Cc1ccc(C)c(Nc2nc(-c3ccccc3)c3cc(Br)ccc3n2)c1 | -13% | ? | · | · | -10%
Cc1ccc(CSC2=Nc3ccccc3C3=NC(CCC(=O)N4CCN(c5ccccc5)CC4)C(=O)N23)cc1 (stereo not drawn) | -23% | ? | · | · | -4%
Cc1ccc2c3c(cccc13)-c1ccccc1C2=O | -27% | ? | ? | -5 | -2%
Oc1ccc(Cl)cc1/C=C/c1ccc2cccc(O)c2n1 | 25µM*[quencher] | ? | 13% | -11 | ?
CCN(CC)CCN1C(=O)C(O)=C(C(=O)c2cccs2)C1c1ccc(C)o1 (stereo not drawn) | 0% | -16% | -3% | -6 | 1%
COC(=O)c1sc2nc(-c3ccccc3)c3c(c2c1N)CCCC3 | 0% | -5% | -17% | 4 | 7%
CCOc1ccccc1-n1c(N)c(C(N)=O)sc1=S | -7% | 0% | -18% | -2 | -2%
Cc1cccc(NC(=O)CCOc2ccccc2)c1C | · | · | 13% | -3 | ·
CCC(Cc1c(I)cc(I)c(O)c1I)C(=O)O (stereo not drawn) | · | · | 56µM* | · | ·
Cc1c(C(=O)NC(=S)Nc2ccc(NC(=O)c3cccs3)cc2)oc2ccccc12 | ? | ? | 8.9µM* | 7 | 5%
